GPR151 ag: human GPR151 activation. PathHunter beta-arrestin GPR151 cells, luminescence. Q8TDV0. hit rate 1% among 650,000. AID 1508602. activation, % at 11.2 µM; in the data active means activation above about 4.9%;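 further: 0% = median of compound wells and 100% = cells with positive control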
MITF primary: inhibitors of human MITF; O75030; AlphaScreen MITF homodimerization, bead proximity signal; inhibition, % at 2.6 µM; hit rate 0.91% among 650,000; in the data active means inhibition above about 50%;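 further: 0% = vehicle wells with protein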
TEAD-YAP inh: TEAD-YAP interaction inhibition. HEK-TIYL cells, TEAD-Gal4/YAP UAS-luciferase luminescence. inhibition, % at 9.12 µM. hit rate 1.4% among 640,000. AID 1259422; in the data active means inhibition above about 32%;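 further: 0% = median of test compound wells and 100% = reference inhibitor wells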
FBW7 act: activators of human E3 ligase FBW7; Q969H0; AlphaScreen FBW7–phospho-cyclin E peptide binding, activator screen; normalized activity (activation), % at 26.1 µM; hit rate 0.13% among 650,000; AID 1259310; in the data active means normalized activity above about 1.9%;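 further: purified mutant Fbw7 with reduced substrate affinity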
Target sequence (Q969H0 whole entry, looked up): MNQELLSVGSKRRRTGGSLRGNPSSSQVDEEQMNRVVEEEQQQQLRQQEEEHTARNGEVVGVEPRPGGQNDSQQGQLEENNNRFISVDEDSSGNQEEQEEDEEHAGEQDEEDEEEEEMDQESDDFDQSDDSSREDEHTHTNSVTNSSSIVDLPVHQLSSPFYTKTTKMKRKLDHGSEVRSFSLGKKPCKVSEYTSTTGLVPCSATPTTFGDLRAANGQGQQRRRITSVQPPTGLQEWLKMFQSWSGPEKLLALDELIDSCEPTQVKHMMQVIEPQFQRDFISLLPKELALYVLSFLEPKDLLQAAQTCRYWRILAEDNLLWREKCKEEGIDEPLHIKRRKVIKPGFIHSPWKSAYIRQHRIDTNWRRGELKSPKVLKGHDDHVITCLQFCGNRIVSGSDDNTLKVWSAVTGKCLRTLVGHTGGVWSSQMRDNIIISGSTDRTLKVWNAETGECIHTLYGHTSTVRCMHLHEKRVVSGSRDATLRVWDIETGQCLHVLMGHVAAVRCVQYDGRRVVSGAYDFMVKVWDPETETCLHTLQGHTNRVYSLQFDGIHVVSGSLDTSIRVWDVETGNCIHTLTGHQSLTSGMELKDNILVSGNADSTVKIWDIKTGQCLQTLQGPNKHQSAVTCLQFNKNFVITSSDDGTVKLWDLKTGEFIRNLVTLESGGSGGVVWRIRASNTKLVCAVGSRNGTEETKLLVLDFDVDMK
* marks the source's active call; other numbers are inactive results; / = no result given; ! = not confirmed by another sample. Only some compounds are listed: those with a hit (about 3.4% of all), similar ones and a draw of the others.

SMILES	GPR151 ag	MITF primary	TEAD-YAP inh	FBW7 act
Cc1nnc(SCC(=O)N2CCOc3ccc(CN4CCCC4)cc3C2)s1	1	-3	6	0
CCCSc1nnc2c(n1)OC(c1cn[nH]c1-c1ccccc1)Nc1ccccc1-2 (stereo not drawn)	2	9	-39	0
COc1ccc(CC(=O)Nc2ccc(-c3noc(-c4cccs4)n3)cc2)cc1	0	7	-5	0
COc1cccc(-c2cnc(NCc3cccc(F)c3)n2C)c1	0	44	45*	0
CN1CCN(c2ncn(-c3ccc(Nc4nccc(-c5cc(C#N)cc(N6CCC(O)CC6)c5)n4)cc3)n2)CC1	-1	3	42*	0
Clc1ccc(-n2ncc3c(N4CCCCC4)ncnc32)cc1	-1	-10	96*	0
Cc1nc2c(C(=O)Nc3ccc(Cl)cc3)snc2c(=O)[nH]1	1	0	0	0
O=C(Cc1ccc2c(c1)OCO2)Nc1cc(Nc2ccccc2-c2nn[nH]n2)c(Cl)cn1	0	15	1	1
COc1ccc(-c2nsc3c(N4CCCC(C)C4)ncnc23)cc1 (stereo not drawn)	1	-5	86*	0
N#C/C(=C\c1nn(CCO)c(N)c1C#N)c1ccco1	0	46	-5	0
CC(C)NC(=O)c1ccccc1NC(=O)c1ccccc1Br	-1	0	2	1
COCCCN1C(=O)c2[nH]nc(-c3ccccc3O)c2C1c1cccc(Br)c1 (stereo not drawn)	0	10	35*	0
COc1ccc2c(c1)c(CC(=O)Nc1ccccn1)c(C)n2C(=O)c1ccc(Cl)cc1	2	0	37*	0
O=C1c2ccccc2C(=O)N1c1ccc(N2C(=O)c3ccccc3C2=O)c(Cl)c1	-1	2	1	0
O=C(O)Cc1c(-c2ccccc2)c2cc(Br)ccc2[nH]c1=O	1	-4	1	0
COc1ccc(CN2C[C@@H]3C[C@@H](c4cc5ccccc5o4)N4CCC[C@@]34C2=O)cc1	0	-7	77*	0
COc1ccc(Cl)cc1C(=O)Nc1cc(-c2nc3ccccc3o2)ccc1Cl	-1	0	-42	0
c1ccc(OCCNc2nc(NCCN3CCOCC3)nc3c2ncn3-c2ccsc2)cc1	-1	17	5	0
CC(=O)N(C1=C(N(C)C)C(=O)c2ccccc2C1=O)c1ccc(Cl)cc1	-3	6	73*	0
COc1ccc(N2C(N)=C(C#N)C(c3ccc(O)c(OC)c3)C3=C2CCCC3=O)cc1 (stereo not drawn)	0	-4	58*	0
Cc1cc(C(=O)N2CCOCC2)c(C)o1	0	15	-8	0
Nc1cccc(-c2cccc(C(=O)Nc3ccc(N4CCOCC4)cc3)n2)c1	1	-12	-12	0
COc1ccc2c(c1)OCC(Cc1ccc(OC)c(O)c1)C2=O (stereo not drawn)	3	1	50*	0
CC(C)n1cnc2c(Nc3ccc4c(c3)OCO4)nc(Nc3ccc(-n4ccnc4)cc3)nc21	-1	6	39*	0
c1ccc2[nH]c(CNc3nc(-c4ccc(N5CCOCC5)nc4)nc4c3ncn4-c3ccsc3)nc2c1	2	4	82*	23*
SMILES	GPR151 ag	MITF primary	TEAD-YAP inh	FBW7 act
COc1ccc(C=C(C(=O)Nc2ccccc2OC)C(=O)Nc2ccccc2OC)cc1O	1	3	57*	0
CCOc1ccc(S(=O)(=O)Nc2ccccc2OC)cc1	0	0	42*	0
O=c1nc2n3ccsc3ncc-2s1	0	18	3	0
COc1ccc(NC(=O)/C(C#N)=C\c2ccc(N(C)C)o2)cc1	2	-16	33*	0
Cc1cc(C(=O)N2CCCC(c3nc(-c4ccncc4)ncc3-c3ccccc3C)C2)no1 (stereo not drawn)	1	-7	58*	0
COc1ccc(C(=O)Nc2ccccc2C(=O)Nc2nc3ccccc3n2C)cc1	-2	-5	94*	0
COc1ccc(C(=O)Nn2c(SCC(=O)Nc3ccc(C)c(Cl)c3)nc3ccccc3c2=O)cc1	1	7	75*	0
Cc1ccc(-c2c(Nc3cccc(F)c3)c(=O)c2=O)cc1	0	9	50*	0
Cc1ccc(-c2cccc3cnc(Nc4cccc(C(=O)N5CCOCC5)c4)nc23)cn1	-1	40	32*	1
COc1ccccc1NC(=O)Cn1c(=O)n(Cc2ccc(F)cc2)c(=O)c2cccnc21	1	5	16	0
FC(F)(F)COc1nc(Nc2ccc(OC(F)(F)F)cc2)nc(N2CCCCC2)n1	-1	7	0	0
CC(C)n1cnc2c(NCc3nc4ccccc4[nH]3)nc(-c3ccc(C(=O)NC4CC4)cc3)nc21	-1	18	78*	0
COc1ccc(NC(=O)C2=C(C)NC(=O)NC2c2ccc(O)cc2)c(OC)c1 (stereo not drawn)	1	6	3	0
CCC(CO)Nc1ccc2ncc(-c3cncc(OC)c3)n2n1 (stereo not drawn)	0	6	54*	0
COc1ccc(CCNc2ncnc3sc(C)cc23)cc1OC	3	-10	61*	0
Cc1nc2sccn2c1-c1csc(Nc2ccccc2)n1	-1	-2	-63	0
CCN(CC)S(=O)(=O)c1ccc(C(=O)Nc2nc3c(s2)CCc2ccccc2-3)cc1	2	5	-6	0
CCOc1ccc(-c2cn3c(CC(=O)N4CCCCC4CC)csc3n2)cc1 (stereo not drawn)	0	11	-9	0
N#CCCN(C(=O)CCl)c1cccc(Cl)c1	0	3	74*	0
Cc1ccc(-c2noc(N=O)c2NO)cc1	1	-3	36*	0
Cc1cc(C(F)(F)F)c(N)c(SCC(=O)Nc2nc3ccccc3s2)n1	1	-3	65*	0
Cc1nc2ccc(C(=O)N3c4ccccc4CC3C)cc2s1 (stereo not drawn)	-1	17	42*	0
CCOc1ccc(CN2CCC(C(=O)N3CCN(CC)CC3)CC2)cc1	0	-7	-2	0
Cc1ccc(C(=O)Nc2nc3ccccc3n2C)cc1	-3	16	41*	0
CCOc1ccc(/C=N/Nc2nc3ccccc3[nH]2)cc1O	2	13	-28	0
SMILES	GPR151 ag	MITF primary	TEAD-YAP inh	FBW7 act
COc1cc(CN2CCN(c3ccccc3)CC2)cc(OC)c1OC	-1	43	2	0
COc1cc(Nc2nc(Nc3nc4ccccc4n3C)nc3c2ncn3-c2ccccc2)cc(OC)c1OC	2	-10	42*	0
Cc1cc(C(=O)N/N=C/c2ccc(O)c(O)c2O)c(C)o1	-3	53*	2	-1
COc1cc(COc2ccc3c(C)cc(=O)oc3c2)cc(OC)c1OC	2	-8	56*	0
CCOC(=O)c1[nH]c2ccccc2c1NC(=O)OC	-1	-4	-10	0
CCC(Sc1nc2ccsc2c(=O)n1CCC(C)C)C(=O)Nc1ccc2c(c1)OCO2 (stereo not drawn)	-1	-4	-1	0
N#Cc1nc(COc2ccc(F)cc2)oc1N1CCCCCC1	0	-2	-21	0
